How the values were obtained:
Assay in all cases: PBM binding z-score (relative to random genomic background probes); higher = stronger binding; sequences stand for … in GC…GCGATTGACAGCGTAGAATGAAGG
[1] = test system: FXR:RXRa (NR concentration 270 nM, RXRa partner concentration 90 nM)
In short: (§1)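 Antibodies against each partner of ligand-free nuclear receptor dimers (one per run) detected binding on custom Agilent 4×180K protein-binding microarrays after 1 h incubation. The double-stranded probes had 34-nt variable regions carrying direct-repeat seeds, single-nucleotide variants, half-site ablations and random human genomic background sequences. Binding z-scores, from regression-normalized fluorescence, use the random background probes as reference.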

[2] = test system: LXRa:RXRa (NR concentration 270 nM, RXRa partner concentration 90 nM)
In short: as §1

[3] = test system: LXRa homodimer (NR concentration 270 nM)
In short: as §1

[4] = test system: LXRb:RXRa (NR concentration 270 nM, RXRa partner concentration 90 nM)
In short: as §1

[5] = test system: LXRb homodimer (NR concentration 270 nM)
In short: as §1

[6] = test system: PPARg:RXRa (NR concentration 180 nM, RXRa partner concentration 90 nM)
In short: as §1

[7] = test system: PPARg:RXRa 270nM:90nM, anti-RXR (NR concentration 270 nM, RXRa partner concentration 90 nM)
In short: as §1

[8] = test system: PPARg:RXRa 30nM:10nM, anti-RXR (NR concentration 30 nM, RXRa partner concentration 10 nM)
In short: as §1

[9] = test system: PPARg:RXRa 90nM:30nM, anti-RXR (NR concentration 90 nM, RXRa partner concentration 30 nM)
In short: as §1

| Sequence | PBM binding z-score [1] | PBM binding z-score [2] | PBM binding z-score [3] | PBM binding z-score [4] | PBM binding z-score [5] | PBM binding z-score [6] | PBM binding z-score [7] | PBM binding z-score [8] | PBM binding z-score [9] |
| --- | --- | --- | --- | --- | --- | --- | --- | --- | --- |
| CGTCCAAGGTCAAGGTCACTGAAAGAGACTCGAA | 8.15 | 6.19 | 2.24 | 5.23 | 0.938 | 7.36 | 6.98 | 4.14 | 5.87 |
| CCTAGCAGGCCACGGTCACTCAAGCATTTCGCTT | 0.26 | 0.128 | -0.0188 | 0.0634 | -0.369 | 0.0164 | 0.322 | -0.777 | -0.122 |
| AGAATGAGGTTAAGATTAGGGAAACAGAATACAT | 2.33 | 1.73 | 0.0443 | 1.78 | -0.185 | 2.52 | 2.36 | 0.986 | 1.91 |
| GCTGCTAGGTCAACTGATGGTCAGCTAGAGCTCG | 3.85 | 2.95 | 0.128 | 1.85 | 0.313 | 2.7 | 2.98 | 0.27 | 2.01 |
| CAAAATAGGTCAAGGTCAAAGTCGGTTTGTGCCA | 7.38 | 5.98 | 4.65 | 5.22 | 2.2 | 8.81 | 7.46 | 5.59 | 7.54 |
| CGTCCAAGGTCCATGCTAGGTCAGTGAAAGCATT | 0.162 | 3.49 | 0.25 | 0.906 | -0.855 | -0.453 | -0.317 | -0.678 | -0.366 |
| CCGACTTGGGCAAAGGTTACCATACTCAGTACGA | 0.847 | 1.32 | 0.214 | 1.68 | -0.6 | 6.45 | 6.29 | 5.67 | 7.54 |
| CCTGCTAGTTCATGGTCAGCTAATCTACAGTATG | -0.0312 | 0.212 | -0.184 | 0.106 | -0.269 | -0.348 | -0.236 | -0.124 | -0.29 |
| TCTAGCAGGCCATAGGGTCACTCAAGAGGTACGG | 2.31 | 1.65 | -0.243 | 1.73 | -0.428 | 2.46 | 3.27 | 2.5 | 3.13 |
| CCTACTGGGCCAAAGGTCATTGACTCCAATGCTC | 5.27 | 5.54 | 4.65 | 5.25 | 0.543 | 12.1 | 10.3 | 10.7 | 11.4 |
| CCAGACAGGTGAAAGGTAACTCACTCTGGTACGC | 1.02 | 0.665 | -0.00301 | 0.938 | -0.466 | 6.03 | 6.05 | 4.21 | 6.66 |
| AGACAAAGTTCAGGACGAGGTAACGTAAAGCACG | 4.35 | 3.92 | 0.814 | 1.95 | -0.0251 | 2.53 | 2.93 | 1 | 1.97 |
| CAATCTAGGTCAAAGGTCAAAGTCGAGCCAACCA | 8.46 | 7.47 | 6.51 | 7.41 | 3.28 | 14 | 11.2 | 12.9 | 13.1 |
| AATTCAGGGTCACTAGGCCAGAGTAGGTACGAAT | 6.96 | 6.2 | 1.95 | 4.99 | 1.68 | 9.15 | 7.59 | 4.55 | 6.76 |
| CCTACTGGGCCAACAAGGTCATTGATGCCGATAA | 2.09 | 2.49 | 1.44 | 2.45 | -0.582 | 3.23 | 3.3 | 0.856 | 2.31 |
| AGCTCTAGGTAAAAGTTCAGTGAATCCCGAGGAT | 0.542 | 0.948 | 0.969 | 0.702 | -0.253 | 7.73 | 7.47 | 6.13 | 7.9 |
| TCTAGTTGGTCAAAGGTCTCACACTCGAAATGCG | 1.27 | 1.49 | 0.269 | 1.57 | 0.449 | 7.81 | 7.33 | 6.65 | 8.53 |
| AGAATGAGGTTACACGTAGATCAGGGAAGAAAGT | 2.62 | 1.97 | -0.126 | 1.74 | -0.022 | 2.84 | 2.76 | 0.95 | 1.91 |
| GCTTACGGGTCAAAGGTTATAACATGAATAGAAT | 7.52 | 5.95 | 0.829 | 5.89 | 1.05 | 11.2 | 9.66 | 8.65 | 10.4 |
| TAGCCTAGGTCATTCAGGGGCCAGTATGGAAAGC | 4.71 | 3.88 | 0.839 | 2.81 | 1.22 | 2.1 | 2.25 | 0.204 | 1.74 |
| CCTAGTAGGTTATGGGGCATTCAGGCAACGGTGA | 0.561 | 0.515 | -0.0293 | 0.689 | -0.176 | 5.47 | 5.67 | 4.4 | 6.07 |
| TAGCCTCGGTCATTGGGCCAGTATAGTACGCATC | 0.733 | 0.704 | 0.605 | 0.0326 | -0.0168 | 0.597 | 0.0656 | -0.712 | -0.209 |
| CCTACTGGGCCATTGAGAGGTCATTGATCATATG | 1.94 | 3.79 | 6.21 | 3.34 | 0.0421 | 1.83 | 2.82 | 0.314 | 1.68 |
| CCTAGTTGGTCAGGTGGTCACACACCGGATATGA | 0.558 | 0.139 | 0.26 | 0.406 | -0.0912 | 0.84 | 1.18 | 0.231 | 0.655 |
| CCTACTGGGCCAAGGTCTTTGATCAGTCAAAGCA | -0.503 | -0.304 | -0.544 | -0.54 | -0.812 | 0.806 | 1.32 | 0.0343 | 0.749 |
| ACTTACGGGTCAACGGGGTTATAGCACGCGTATA | 6.95 | 4.81 | 0.682 | 5 | 0.93 | 6.4 | 5.83 | 2.51 | 4.14 |

From the supplement of paper PMC6555819
